# Inconclusive results are not listed. Where a call stands in place of a potency, no number is given. Calls of active or inactive are those of the source. The call rests on the fitted dose curve; in most records, active means well fitted cell-killing curve with a large enough effect; inconclusive means small, poorly fitted or top-dose-only effect, or effect the other way; inactive means flat fitted curve, though single readings scatter.
# Test system: OV90
# Experiment: Primary qHTS to identify gynecologic anti-cancer compounds using libraries of approved drugs and bioactive compounds (AID 1345084); further: nearly all actives have a fitted effect of over 55% in size
# Conditions: Gynecologic cancer cell panel viability, ATPlite luminescence, 48 h; series mostly up to 57.5 µM
# Procedure, shortened: (§1)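 Cells, 1,000 per well, plated 16 h, then exposed 48 h at 37 C to compounds. Viability by ATPlite luminescence after 15 min at room temperature.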
# Potency means the concentration at half of the fitted maximal effect.
Compound,Potency,"activity change, negative = cytotoxicity"
CC(C)[N+]1(C)C2CCC1CC(OC(=O)C(CO)c1ccccc1)C2 (configuration not stated),inactive,–
OC[C@H]1O[C@@H](O[C@H]2[C@H](OCCc3ccccc3)O[C@H](CO)[C@@H](O)[C@@H]2O)[C@H](O)[C@@H](O)[C@@H]1O,inactive,–
CC(=O)OC12COC1CC(O)C1(C)C(=O)C(O)C3=C(C)C(OC(=O)C(O)C(NC(=O)OC(C)(C)C)c4ccccc4)CC(O)(C(OC(=O)c4ccccc4)C21)C3(C)C (configuration not stated),inactive,–
O=C1C=CC2OC(c3ccccc3)C(O)C2O1 (configuration not stated),inactive,–
COc1cc2c(cc1O)CC[C@H]1[C@@H]2CC[C@]2(C)[C@H](O)CC[C@@H]12,inactive,–
CC(=O)OC1C(O)CC2(C)C(CCC(C)C23Cc2c(O)cc(CO)c(C=O)c2O3)C1(C)C (configuration not stated),inactive,–
CC1(C)CC(=O)C2=C(C1)NC(=S)NC2c1cccc(O)c1 (configuration not stated),inactive,–
COc1ccc(C(=O)Nc2ncc(-c3ccc(C(=O)O)cc3)s2)cc1,10 µM (active),–
C=CC(C)(C)c1[nH]c2cc3c(cc2c1CC1NC(=O)C2=CCCN2C1=O)C=CC(C)(C)O3 (configuration not stated),inactive,–
COc1cc2ncnc(Nc3ccc(F)c(Cl)c3)c2cc1NC(=O)/C=C/CN1CCCCC1,inactive,–
Cc1cc2c(F)c(Oc3ncnn4cc(OCC(C)O)c(C)c34)ccc2[nH]1 (configuration not stated),inactive,–
Cc1cc(N2CCN([C@@H]3CN[C@H](C(=O)N4CCSC4)C3)CC2)n(-c2ccccc2)n1,inactive,–
CC(=O)O[C@@H]1[C@@H](OC(=O)/C=C/c2ccccc2)[C@@H](OC(C)=O)[C@H](O[C@H]2[C@@H]3C=CO[C@@H](O[C@@H]4O[C@H](CO)[C@@H](O)[C@H](O)[C@H]4O)[C@@H]3[C@@]3(CO)O[C@@H]23)O[C@H]1C,inactive,–
Cc1ccccc1-n1c([C@H](C)Nc2nc(N)nc3nc[nH]c23)nc2cccc(C)c2c1=O,inactive,–
C=C1CCC2C(C)(C)CCC[C@]2(C)[C@H]1C/C=C(\CO)C(=O)C(=O)O (some centres not stated),inactive,–
C=C[C@@]12COC(=O)C(=C)C1[C@@H](O)[C@H](C(=C)C(=O)OC)[C@@H](OC(=O)C(=C)CO)C2 (some centres not stated),inactive,–
CCOc1cc2ncc(C#N)c(Nc3ccc(F)c(Cl)c3)c2cc1NC(=O)/C=C/CN(C)C,inactive,–
COc1cc(N2CCC(N3CCN(C)CC3)CC2)ccc1Nc1ncc(Cl)c(-c2c[nH]c3ccccc23)n1,15.8 µM (active),–
C/C(=C\C=C\C(C)C1CCC2(C)C3CCC4C(C)(C)C(=O)CCC45CC35CCC12C)C(=O)O (configuration not stated),inactive,–
CC1CCC23COC(=O)C2=CC(O)CC3C1(C)CCC1=CC(O)OC1=O (configuration not stated),inactive,–
CC(=O)C1=C(C)N(c2cccc(C(F)(F)F)c2)C(=O)N[C@H]1c1ccc(C#N)nc1,–,5.76% [at 11.6 µM] (inactive)
CCOc1cc(C(=O)N2CCC(N3CCN(C)CC3)CC2)ccc1Nc1ncc2c(n1)N(C1CCCC1)c1ccccc1C(=O)N2C,inactive,–
COC(=O)C1(C)c2[nH]c3ccccc3c2CCN1C(=O)CCl (configuration not stated),inactive,–
COc1cc2oc(-c3ccc(O)cc3O)cc2c(OC)c1CC=C(C)C,inactive,–
CC(C)(C)NS(=O)(=O)c1cncc(-c2cc(F)c3nc(N)nn3c2)c1,inactive,–
O=C1NC2CCc3nc4ccccc4c(=O)n3C2=Nc2ccccc21 (configuration not stated),inactive,–
Cc1[nH]c2ccccc2c1C1=C(NCCc2ccc(F)cc2)C(=O)N(C)C1=O,inactive,–
OCC1OC(Oc2cc(O)cc(/C=C/c3ccc(O)cc3)c2)C(O)C(O)C1O (configuration not stated),inactive,–

# Test system: SKOV3
# Experiment: as above
# Conditions: Gynecologic cancer cell panel viability, ATPlite luminescence, 48 h; series mostly up to 57.5 µM
# Procedure, shortened: as §1
Compound,Potency,"activity change, negative = cytotoxicity"
Cc1ccc(NC(=O)c2ccc(CN3CC[C@H](N(C)C)C3)c(C(F)(F)F)c2)cc1Nc1nccc(-c2cncnc2)n1,inactive,–
CCOC(=O)C(CCc1ccccc1)NC(C)C(=O)N1C(=O)N(C)CC1C(=O)O (configuration not stated),inactive,–
C1CCC[C@H]2CCCN3CC[C@@H](CCCCCC[C@@H]4CCCN5CC[C@@H](CC1)O[C@@H]45)O[C@@H]23,–,0.0209% [at 0.155 µM] (inactive)
COc1ncc(Nc2ncc([C@H](C)N3CCN(S(C)(=O)=O)CC3)cc2-c2nc(C)nc(N)n2)cc1F,2.82 µM (active),–
CC(=O)O[C@H]1C(=O)[C@@]2(C)[C@H]([C@H](OC(=O)c3ccccc3)[C@]3(O)C[C@H](OC(=O)[C@H](O)[C@@H](NC(=O)c4ccccc4)c4ccccc4)C(C)=C1C3(C)C)[C@]1(OC(C)=O)CO[C@@H]1C[C@@H]2O,–,0% [at 11.6 µM] (inactive)
C=C(C(=O)O)C1CC2=C(C)CCCC2(C)C[C@@H]1O (some centres not stated),inactive,–
C=C(C)C(=O)O[C@H]1CC2=CC(C/C(C)=C\[C@H]3OC(=O)C(=C)[C@H]13)OC2=O (some centres not stated),inactive,–
C[C@@H]1CCC2C(C)(C)[C@H](O)CC[C@]2(C)[C@@]12Cc1c(O)cc3c(c1O2)CN([C@@H](CCC(=O)O)C(=O)O)C3=O (some centres not stated),inactive,–
OC[C@H]1O[C@@H](O[C@H]2[C@H](OCCc3ccccc3)O[C@H](CO)[C@@H](O)[C@@H]2O)[C@H](O)[C@@H](O)[C@@H]1O,inactive,–
CC(=O)OC12COC1CC(O)C1(C)C(=O)C(O)C3=C(C)C(OC(=O)C(O)C(NC(=O)OC(C)(C)C)c4ccccc4)CC(O)(C(OC(=O)c4ccccc4)C21)C3(C)C (configuration not stated),inactive,–
O=C1C=CC2OC(c3ccccc3)C(O)C2O1 (configuration not stated),inactive,–
COc1cc2c(cc1O)CC[C@H]1[C@@H]2CC[C@]2(C)[C@H](O)CC[C@@H]12,3.16 µM (active),–
CC(=O)OC1C(O)CC2(C)C(CCC(C)C23Cc2c(O)cc(CO)c(C=O)c2O3)C1(C)C (configuration not stated),inactive,–
C=CC(C)(C)c1[nH]c2cc3c(cc2c1CC1NC(=O)C2=CCCN2C1=O)C=CC(C)(C)O3 (configuration not stated),inactive,–
COc1cc2ncnc(Nc3ccc(F)c(Cl)c3)c2cc1NC(=O)/C=C/CN1CCCCC1,10 µM (active),–
Cc1cc2c(F)c(Oc3ncnn4cc(OCC(C)O)c(C)c34)ccc2[nH]1 (configuration not stated),inactive,–
CC(=O)O[C@@H]1[C@@H](OC(=O)/C=C/c2ccccc2)[C@@H](OC(C)=O)[C@H](O[C@H]2[C@@H]3C=CO[C@@H](O[C@@H]4O[C@H](CO)[C@@H](O)[C@H](O)[C@H]4O)[C@@H]3[C@@]3(CO)O[C@@H]23)O[C@H]1C,inactive,–
Cc1ccccc1-n1c([C@H](C)Nc2nc(N)nc3nc[nH]c23)nc2cccc(C)c2c1=O,inactive,–
C=C1CCC2C(C)(C)CCC[C@]2(C)[C@H]1C/C=C(\CO)C(=O)C(=O)O (some centres not stated),inactive,–
CCOc1cc2ncc(C#N)c(Nc3ccc(F)c(Cl)c3)c2cc1NC(=O)/C=C/CN(C)C,0.398 µM (active),–
COc1cc(N2CCC(N3CCN(C)CC3)CC2)ccc1Nc1ncc(Cl)c(-c2c[nH]c3ccccc23)n1,3.98 µM (active),–
C/C(=C\C=C\C(C)C1CCC2(C)C3CCC4C(C)(C)C(=O)CCC45CC35CCC12C)C(=O)O (configuration not stated),inactive,–
CC(=O)C1=C(C)N(c2cccc(C(F)(F)F)c2)C(=O)N[C@H]1c1ccc(C#N)nc1,–,12.1% [at 11.6 µM] (inactive)
CCOc1cc(C(=O)N2CCC(N3CCN(C)CC3)CC2)ccc1Nc1ncc2c(n1)N(C1CCCC1)c1ccccc1C(=O)N2C,35.5 µM (active),–
COc1cc2oc(-c3ccc(O)cc3O)cc2c(OC)c1CC=C(C)C,inactive,–
CC(C)(C)NS(=O)(=O)c1cncc(-c2cc(F)c3nc(N)nn3c2)c1,inactive,–
O=C1NC2CCc3nc4ccccc4c(=O)n3C2=Nc2ccccc21 (configuration not stated),inactive,–
Cc1[nH]c2ccccc2c1C1=C(NCCc2ccc(F)cc2)C(=O)N(C)C1=O,inactive,–
OCC1OC(Oc2cc(O)cc(/C=C/c3ccc(O)cc3)c2)C(O)C(O)C1O (configuration not stated),inactive,–

# From PubChem BioAssay (NCATS)
